The source of these data is PubChem BioAssay.

The source made the active and inactive calls.

For assay [1], the system named is Plasmodium falciparum Sir2 (PF13_0152, Sir2A). Briefly: pfSir2 binders on small-molecule microarrays, primary screen, biochemical, small-molecule microarray, 635 nm fluorescence (AID 1098).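 Further: score merges spot fluorescence intensity with its signal-to-noise ratio.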 Particulars: small-molecule microarray binding, fluorescence 635 nm; higher = more signal.
A short description of assay [2]: small-molecule microarray binders of probe aDKK1, primary screen, biochemical, biotinylated probe, 635/667 nm fluorescence (AID 1099).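 Further: score merges 667nm spot fluorescence with signal to noise across triplicate slides.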 Particulars: higher = more signal.
The nature of assay [3]: small-molecule microarray binders of probe aCHRDL2, primary screen, biochemical, biotinylated probe, 635/667 nm fluorescence (AID 1100). Particulars: higher = more signal.
Assay [4] in a line: splicing luciferase reporter signal modulators, primary screen, spliceosome inhibition project, cell-based, HEK293, splice +/- reporter (AID 1101).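 Further: HEK293 cells carrying a splicing-competent luciferase reporter gene; test concentration not given here.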 Particulars: luminescence, 24 h, higher = more signal, called active from +8 up or from −8 down. A general note: Reporter assays use an easily measured gene product as a stand-in for the process of interest.
Assay [5] deals with Fibroblast growth factor 10 (Homo sapiens) (UniProt O15520). In words: FGF10 binders on small-molecule microarrays, primary screen, biochemical, small-molecule microarray, 635 nm fluorescence (AID 1102). Particulars: FGF10 binding, fluorescence 635 nm, higher = more signal.
Sequence of Fibroblast growth factor 10 (Homo sapiens) (O15520 whole entry, looked up): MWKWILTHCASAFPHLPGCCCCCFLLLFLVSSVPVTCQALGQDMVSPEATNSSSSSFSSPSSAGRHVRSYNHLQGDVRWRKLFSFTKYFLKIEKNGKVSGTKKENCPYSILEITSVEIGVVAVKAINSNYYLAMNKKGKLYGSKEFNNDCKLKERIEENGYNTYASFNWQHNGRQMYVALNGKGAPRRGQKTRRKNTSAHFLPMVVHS
Assay [6] concerns glycogen synthase kinase-3 (GSK3A per assay name; protocol says GSK3B). Briefly: GSK3 binders on small-molecule microarrays, primary screen, biochemical, small-molecule microarray, 635 nm fluorescence, GSK3A (AID 1103). Further: the record names both GSK3A and GSK3B. Particulars: small-molecule microarray binding, fluorescence 635 nm; higher = more signal.
For assay [7], the target named is Epidermal growth factor receptor (Homo sapiens) (UniProt P00533). Briefly: EGFR binders on small-molecule microarrays, primary screen, biochemical, small-molecule microarray, 635 nm fluorescence (AID 1104).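 Further: score merges 667 nm emission intensity with spot signal to noise over triplicate slides.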 Particulars: EGFR binding, higher = more signal.
Sequence of Epidermal growth factor receptor (Homo sapiens) (P00533 whole entry, looked up): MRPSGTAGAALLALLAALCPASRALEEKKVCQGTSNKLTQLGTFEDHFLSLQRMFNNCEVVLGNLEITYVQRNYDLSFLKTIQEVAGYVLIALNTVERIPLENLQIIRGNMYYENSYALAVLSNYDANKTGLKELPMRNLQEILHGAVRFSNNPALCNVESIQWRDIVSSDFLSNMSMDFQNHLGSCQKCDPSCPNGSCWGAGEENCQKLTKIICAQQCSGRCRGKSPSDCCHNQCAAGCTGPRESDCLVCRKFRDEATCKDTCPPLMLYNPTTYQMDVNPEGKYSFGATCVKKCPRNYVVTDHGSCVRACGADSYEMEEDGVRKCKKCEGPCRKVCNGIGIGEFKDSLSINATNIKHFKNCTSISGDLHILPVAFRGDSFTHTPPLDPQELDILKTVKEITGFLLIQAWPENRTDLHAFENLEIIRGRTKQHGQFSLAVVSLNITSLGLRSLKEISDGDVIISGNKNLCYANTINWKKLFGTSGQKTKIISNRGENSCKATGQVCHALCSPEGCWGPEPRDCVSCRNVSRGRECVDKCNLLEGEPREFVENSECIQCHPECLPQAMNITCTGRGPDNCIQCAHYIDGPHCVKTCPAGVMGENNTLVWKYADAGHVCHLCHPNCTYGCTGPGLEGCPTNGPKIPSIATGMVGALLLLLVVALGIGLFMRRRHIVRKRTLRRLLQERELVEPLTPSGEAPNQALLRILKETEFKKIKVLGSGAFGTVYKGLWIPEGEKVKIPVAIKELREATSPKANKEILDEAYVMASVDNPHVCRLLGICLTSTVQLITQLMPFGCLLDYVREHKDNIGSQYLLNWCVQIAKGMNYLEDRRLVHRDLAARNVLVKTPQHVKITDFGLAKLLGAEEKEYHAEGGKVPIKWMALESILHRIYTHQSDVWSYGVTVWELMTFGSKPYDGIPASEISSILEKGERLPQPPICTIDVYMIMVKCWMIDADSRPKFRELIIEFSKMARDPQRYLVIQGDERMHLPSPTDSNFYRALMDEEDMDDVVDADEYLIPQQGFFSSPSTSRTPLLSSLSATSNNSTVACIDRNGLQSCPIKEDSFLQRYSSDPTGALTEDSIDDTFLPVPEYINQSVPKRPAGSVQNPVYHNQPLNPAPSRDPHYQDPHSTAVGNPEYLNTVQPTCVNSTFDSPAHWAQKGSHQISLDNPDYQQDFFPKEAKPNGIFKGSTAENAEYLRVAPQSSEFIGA
Assay [8] deals with Follistatin-related protein 3 (Homo sapiens) (UniProt O95633). In words: FSTL3 binders on small-molecule microarrays, primary screen, biochemical, small-molecule microarray, 635 nm fluorescence (AID 1105).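 Further: score merges emission near 667 nm and signal to noise per printed spot across three slides.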 Particulars: FSTL3 binding, higher = more signal.
Sequence of Follistatin-related protein 3 (Homo sapiens) (O95633 whole entry, looked up): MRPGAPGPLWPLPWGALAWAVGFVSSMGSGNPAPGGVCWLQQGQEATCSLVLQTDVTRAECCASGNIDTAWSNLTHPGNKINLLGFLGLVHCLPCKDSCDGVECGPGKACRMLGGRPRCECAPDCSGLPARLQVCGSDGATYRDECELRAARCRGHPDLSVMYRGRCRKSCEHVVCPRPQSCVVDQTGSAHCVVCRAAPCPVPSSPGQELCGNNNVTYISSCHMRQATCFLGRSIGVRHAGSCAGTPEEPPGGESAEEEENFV
Assay [9] concerns the target Dickkopf-related protein 1 (Homo sapiens) (UniProt O94907). In words: DKK1 binders on small-molecule microarrays, primary screen, biochemical, small-molecule microarray, 635 nm fluorescence scan (AID 1106).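 Further: score merges emission near 667 nm with signal to noise over three replicate slides.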 Particulars: DKK1 binding, higher = more signal.
The subject of assay [10] is Inhibin beta A chain (activin A). Briefly: INHBA (activin A) binders on microarrays, primary screen, biochemical, small-molecule microarray, 635 nm fluorescence scan (AID 1107).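 Further: mouse activin A protein probed at 4.33 µg/mL on printed slides; score merges bound-protein fluorescence near 667 nm with spot signal-to-noise.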 Particulars: small-molecule microarray binding, higher = more signal.
The test system of assay [11] is Human papillomavirus type 1a protein E7 (residues 44-93). In words: HPV1a E7 fragment binders on microarrays, primary screen, biochemical, small-molecule microarray, residues 44-93, 635 nm fluorescence (AID 1108).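 Further: E7 fragment applied at 1 µg/mL in TBST for 1 h at 4 C; score combines spot fluorescence with its signal to noise ratio.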 The note with it: small-molecule microarray binding, fluorescence 635 nm; higher = more signal.
A short description of assay [12]: modulators of HCV replicon luciferase signal, primary screen, HCV replication inhibitor project, Huh7 cells, luciferase reporter (AID 1109).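 Further: huh7 hepatoma cells harbouring a luciferase neomycin HCV replicon reporter; luciferase luminescence as measure of HCV replicon replication; test concentration not given here.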 Particulars: 48 h, higher = more signal.
Assay [13] has as its target Left-right determination factor 2 (Homo sapiens) (UniProt O00292). In words: LEFTY2 binders on small-molecule microarrays, primary screen, biochemical, small-molecule microarray, 635 nm fluorescence scan (AID 1110). Particulars: LEFTY2 binding, higher = more signal.
Assay [14] deals with Calmodulin-1 (Homo sapiens) (UniProt P0DP23). In words: CALM1 binders on microarrays, EGTA buffer, profiling panel, biochemical, small-molecule microarray, Cy5-labelled CALM1 (AID 1111).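 Further: labelled calmodulin applied in Tris saline Tween buffer holding calcium plus EGTA and DTT.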 Particulars: Cy5-CALM1 binding fluorescence, higher = more signal.
Assay [15] has the same target. Briefly: calcium-bound CALM1 binders on microarrays, profiling panel, artefact control for SMM control-protein annotation, biochemical, small-molecule microarray, Cy5-labelled CALM1, plus calcium (AID 1112).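 Further: score merges spot fluorescence with signal to noise from triplicate slides.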 The note with it: Cy5-CALM1 binding fluorescence, higher = more signal.
A short description of assay [16]: small-molecule microarray binders of probe aWnt5a, primary screen, biochemical, biotinylated probe, 635/667 nm fluorescence (AID 1113).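 Further: score merges 667 nm fluorescence intensity with signal-to-noise per printed feature.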 The note with it: higher = more signal.
The nature of assay [17]: small-molecule microarray binders of probe aShh, primary screen, biochemical, biotinylated probe, 635/667 nm fluorescence (AID 1114).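 Further: probe is biotin-labelled aShh protein from a stem cell growth factor screen; measures binding of labelled protein to compounds printed on the slide; score merges feature fluorescence at 667 nm with signal-to-noise.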 Particulars: higher = more signal.
A short description of assay [18]: small-molecule microarray binders of probe aNog, primary screen, biochemical, biotinylated probe, 635/667 nm fluorescence (AID 1115).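 Further: probe is biotinylated aNog protein used at 0.15 µg/mL for 1 h at 4 C; z-score combines 667 nm fluorescence of each spot with its signal to noise.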 Particulars: higher = more signal.
Assay [19] deals with Torsin-1A-interacting protein 1 (Homo sapiens) (UniProt Q5JTV8). Briefly: LAP1 binders from COS7 cell lysate, primary screen, small-molecule microarray, 635/667 nm fluorescence (AID 1116). Particulars: COS7-hLAP1 lysate binding, 635 nm fluorescence, higher = more signal.
Sequence of Torsin-1A-interacting protein 1 (Homo sapiens) (Q5JTV8 whole entry, looked up): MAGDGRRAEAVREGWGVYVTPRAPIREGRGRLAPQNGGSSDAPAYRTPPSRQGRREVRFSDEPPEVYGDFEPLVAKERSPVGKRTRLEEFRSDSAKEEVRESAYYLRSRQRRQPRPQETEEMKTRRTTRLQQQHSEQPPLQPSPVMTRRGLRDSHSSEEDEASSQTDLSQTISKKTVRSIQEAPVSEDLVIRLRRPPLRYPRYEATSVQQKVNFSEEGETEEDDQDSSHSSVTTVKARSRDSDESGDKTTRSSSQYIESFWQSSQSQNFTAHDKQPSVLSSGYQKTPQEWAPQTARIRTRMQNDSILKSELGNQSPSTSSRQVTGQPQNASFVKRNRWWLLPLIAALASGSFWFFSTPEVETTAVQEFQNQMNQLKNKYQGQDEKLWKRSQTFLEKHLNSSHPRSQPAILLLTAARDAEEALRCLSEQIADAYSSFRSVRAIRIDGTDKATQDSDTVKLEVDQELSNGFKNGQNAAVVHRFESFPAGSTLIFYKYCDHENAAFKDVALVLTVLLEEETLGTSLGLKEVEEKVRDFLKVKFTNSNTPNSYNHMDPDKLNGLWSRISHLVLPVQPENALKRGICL
In assay [20] the target is Alpha-bungarotoxin (Bungarus multicinctus) (UniProt P60615). In words: alpha-bungarotoxin binders on microarray, profiling panel, artefact control for SMM control protein annotation, biochemical, small-molecule microarray, Alexa647 label, 635/667 nm fluorescence (AID 1117). The note with it: alpha-BTX-A647 binding fluorescence, higher = more signal.
Sequence of Alpha-bungarotoxin (Bungarus multicinctus) (P60615 whole entry, looked up): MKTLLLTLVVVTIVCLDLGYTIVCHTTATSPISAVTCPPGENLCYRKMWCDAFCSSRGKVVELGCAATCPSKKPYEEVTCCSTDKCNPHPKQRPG

Sequence of Dickkopf-related protein 1 (Homo sapiens) (O94907 whole entry, looked up): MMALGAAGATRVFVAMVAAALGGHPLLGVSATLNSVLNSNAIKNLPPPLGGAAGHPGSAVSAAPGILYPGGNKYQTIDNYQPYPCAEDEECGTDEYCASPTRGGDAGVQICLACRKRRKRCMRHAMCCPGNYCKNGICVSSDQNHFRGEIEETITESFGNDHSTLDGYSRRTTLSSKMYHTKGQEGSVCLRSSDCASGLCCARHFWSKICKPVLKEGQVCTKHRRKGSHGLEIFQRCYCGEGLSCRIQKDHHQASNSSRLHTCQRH
Sequence of Left-right determination factor 2 (Homo sapiens) (O00292 whole entry, looked up): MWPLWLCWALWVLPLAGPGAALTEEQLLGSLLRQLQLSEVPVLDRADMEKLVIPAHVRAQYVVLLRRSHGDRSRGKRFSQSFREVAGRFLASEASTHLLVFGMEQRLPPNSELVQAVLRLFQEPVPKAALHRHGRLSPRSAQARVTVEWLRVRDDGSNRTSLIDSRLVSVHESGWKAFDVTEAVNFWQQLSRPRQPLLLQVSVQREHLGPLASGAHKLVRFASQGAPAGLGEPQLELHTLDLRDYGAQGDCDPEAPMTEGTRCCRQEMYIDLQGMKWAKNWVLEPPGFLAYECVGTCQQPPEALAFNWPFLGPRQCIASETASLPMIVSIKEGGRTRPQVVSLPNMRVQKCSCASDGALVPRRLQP

For `CCC(CC)C(O)C1C=CC2C(=O)N(c3ccccc3)C(=O)C2N1Nc1ccccc1F` (stereo not given), the composite z-score worked out at 1.17 in [1]; 0.373 in [2]; 0.481 in assay [3]; 0.412 in [5]; 0.554 in assay [6]; 0.0005 in [7]. Also, the composite z-score in assay [8] is 0.226; in assay [9], -0.445; in assay [10] it was 0.704; in assay [11] it was 1.2; in assay [13], -0.527; in assay [14] it was 0.189. For the same compound, the composite z-score in assay [15] is 0.25; in assay [16], 0.612; in assay [17] it was -0.214; in [18], 0.53; in assay [19] it was 0.447; in [20], 1.39. The z-score was -0.115 (inactive) in [4] and -0.171 in assay [12].

As to `C=CCNC(=O)[C@H]1[C@@H]2C(=O)O[C@@H](c3ccccc3)[C@@H](c3ccccc3)N2[C@@H](c2ccc(OCCO)cc2)[C@]12C(=O)Nc1ccccc12`, the composite z-score in assay [1] was 1.39; in assay [2] it was -0.106; in assay [3] it was 0.747; in [5] it was -0.0719; in assay [6] it was 0.164; in [7], -0.129. For the same compound, the composite z-score in assay [8] was 0.227; in [9], -0.939; in assay [10] it was -0.329; in [11], 1.39; in assay [13], -0.514; in assay [14], 1.85. Besides, the composite z-score in assay [15] is 0.345; in assay [16], -0.0405; in [17], -0.0505; in [18] it was 0.666; in assay [19], 1.87; in assay [20] it was 1.4. The z-score was -0.152 (inactive) in assay [4] and -1.4 in [12].

For the compound `CC(C)C(=C=CC[C@H](O)c1ccccc1OCCO)C[C@H](O)COCc1ccccc1`, the composite z-score is 1.63 in assay [1]; -0.293 in assay [2]; -0.0177 in assay [3]; 0.444 in assay [5]; -0.409 in assay [6]; -0.593 in assay [7]. Besides, the composite z-score was -0.428 in assay [8]; -0.42 in assay [9]; 0.482 in assay [10]; 0.257 in assay [11]; -0.274 in assay [13]; 0.444 in assay [14]. For the same compound, the composite z-score in [15] was -0.457; in assay [16] it was -0.128; in assay [17] it was -0.0681; in assay [18], -0.391; in [19], -0.251; in assay [20], 0.257. The z-score in assay [4] is -0.114 (inactive); in assay [12], -1.88.

As to `OCCCC1=CC(c2ccc(CN3CCCC3)cc2)N(Cc2cccc(OC(F)(F)F)c2)CC1` (stereo not given), the composite z-score in assay [1] was 0.203; in [2], -0.0082; in assay [3] it was 0.983; in assay [5], -0.327; in assay [6] it was -0.517; in [7], 0.297. The composite z-score in assay [8] is 0.0596; in assay [9] it was 0.0657; in assay [10], 1.65; in [11], -0.526; in assay [13], -0.103; in assay [14], -0.197. The composite z-score was 0.769 in assay [15]; -0.096 in [16]; -0.0769 in [17]; -0.0898 in assay [18]; 0.779 in assay [19]; -0.371 in assay [20]. The figures for the z-score in assay [4] and in [12] were -1.35 (inactive) and -4.72, respectively.

For `CN1C(=O)C2C(C3CC3)C=C3CN(Cc4cccc(Cl)c4)[C@@H]([C@@H](O)Cc4ccccc4)C3C2C1=O` (stereo not given in full), the composite z-score in [1] was 1.11; in assay [2] it was -0.217; in assay [3], -0.534; in assay [5] it was 0.939; in assay [6] it was 1.13; in [7] it was 0.621. For the same compound, the composite z-score in assay [8] was 0.961; in assay [9], 0.396; in assay [10] it was -0.262; in [11], 1.36; in assay [13] it was 0.526; in assay [14] it was 0.283. For the same compound, the composite z-score in assay [15] is -0.469; in [16], -0.244; in assay [17], -0.462; in [18] it was -0.332; in assay [19] it was 0.648; in assay [20] it was 1.04. The z-score is -1.32 (inactive) in assay [4] and -1.6 in assay [12].

Turning to `COC(=O)C(CC#Cc1ccc2c(c1)[C@]1(C(=O)N2)[C@H](c2ccccc2OCCO)N2[C@H](c3ccccc3)[C@H](c3ccccc3)OC(=O)[C@H]2[C@@H]1C(=O)N1CCc2cc(OC)c(OC)cc2C1)C(=O)OC`, the composite z-score in assay [1] came to 1.56; in [2], 0.0978; in assay [3], 0.048; in assay [5], 0.71; in assay [6], 1.3; in [7], 1.02. The composite z-score was determined as 1.26 in assay [8]; 0.882 in assay [9]; 0.279 in assay [10]; 1.37 in assay [11]; 0.541 in assay [13]; 0.0823 in assay [14]. Further, the composite z-score in assay [15] was -0.34; in [16] it was -0.117; in assay [17], -0.0626; in assay [18], -0.259; in assay [19], 1.68; in [20], 0.647. The z-score in [4] was -0.795 (inactive); in assay [12], -1.68.
